From PMC7862700, “An all-to-all approach to the identification of sequence-specific readers for epigenetic DNA modifications on cytosine” come the findings set out here.

What all share (experiment): DAPPL (digital affinity profiling via proximity ligation, sequencing); 10 mM Tris-HCl pH 7.5, 50 mM NaCl, 1 mM DTT, 4% glycerol, room temperature, 30 min; GST-TFs on glutathione beads, 16-mer random dsDNA library, 0.1% formaldehyde crosslink after washing; high values mean tight binding
Common to all, as to conditions: protein: recombinant; tags: N-terminal GST; dsDNA, one strand shown

For one assay, the target named is T1, FLI1 (Homo sapiens, UniProt Q01543 1-452).
T1 sequence: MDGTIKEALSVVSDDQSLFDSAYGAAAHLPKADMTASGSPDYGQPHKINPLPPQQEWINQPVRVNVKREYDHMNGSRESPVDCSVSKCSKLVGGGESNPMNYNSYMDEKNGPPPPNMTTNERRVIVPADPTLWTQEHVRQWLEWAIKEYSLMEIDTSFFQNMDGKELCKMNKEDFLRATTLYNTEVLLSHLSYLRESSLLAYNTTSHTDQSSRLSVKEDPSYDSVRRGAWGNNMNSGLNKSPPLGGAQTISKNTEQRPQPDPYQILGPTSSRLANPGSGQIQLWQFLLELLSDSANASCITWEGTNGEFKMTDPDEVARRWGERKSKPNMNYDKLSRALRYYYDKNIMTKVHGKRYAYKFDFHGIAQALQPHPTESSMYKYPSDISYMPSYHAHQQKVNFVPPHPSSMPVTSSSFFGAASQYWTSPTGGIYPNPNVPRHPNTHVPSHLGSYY
The method in brief: (§1)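 Pools of DNA-barcoded human transcription factors, expressed in yeast as GST fusions on glutathione beads and combined with a tag-only sample, were incubated with 200 nmole of a 16-mer random double-stranded DNA library. Incubation took 30 min at room temperature in Tris/NaCl/DTT/glycerol buffer and was followed by washing, 0.1% formaldehyde crosslinking, proximity ligation (BsaI/T4 ligase, 1 h, 37 °C), PCR amplification and sequencing on an Illumina NextSeq500. Binding signal is the ratio of a hexamer's read frequency for a factor to its frequency for the tag-only sample.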

The target of a further assay is T2, GABPA (Homo sapiens, UniProt Q06546 1-454).
T2 sequence: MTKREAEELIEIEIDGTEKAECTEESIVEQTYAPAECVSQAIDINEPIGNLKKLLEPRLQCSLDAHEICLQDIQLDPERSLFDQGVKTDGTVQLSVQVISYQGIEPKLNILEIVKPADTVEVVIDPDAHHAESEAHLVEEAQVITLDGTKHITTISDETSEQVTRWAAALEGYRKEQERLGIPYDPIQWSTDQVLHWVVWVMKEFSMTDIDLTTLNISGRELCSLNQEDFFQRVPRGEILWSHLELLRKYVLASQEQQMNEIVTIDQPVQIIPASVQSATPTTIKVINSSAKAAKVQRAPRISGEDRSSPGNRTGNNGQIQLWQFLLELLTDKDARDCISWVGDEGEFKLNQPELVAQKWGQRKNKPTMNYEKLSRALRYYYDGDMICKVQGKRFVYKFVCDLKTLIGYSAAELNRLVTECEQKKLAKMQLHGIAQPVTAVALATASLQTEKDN
The essentials: as §1

For the next assay, the target named is T3, ERG (Homo sapiens, UniProt P11308 1-479).
T3 sequence: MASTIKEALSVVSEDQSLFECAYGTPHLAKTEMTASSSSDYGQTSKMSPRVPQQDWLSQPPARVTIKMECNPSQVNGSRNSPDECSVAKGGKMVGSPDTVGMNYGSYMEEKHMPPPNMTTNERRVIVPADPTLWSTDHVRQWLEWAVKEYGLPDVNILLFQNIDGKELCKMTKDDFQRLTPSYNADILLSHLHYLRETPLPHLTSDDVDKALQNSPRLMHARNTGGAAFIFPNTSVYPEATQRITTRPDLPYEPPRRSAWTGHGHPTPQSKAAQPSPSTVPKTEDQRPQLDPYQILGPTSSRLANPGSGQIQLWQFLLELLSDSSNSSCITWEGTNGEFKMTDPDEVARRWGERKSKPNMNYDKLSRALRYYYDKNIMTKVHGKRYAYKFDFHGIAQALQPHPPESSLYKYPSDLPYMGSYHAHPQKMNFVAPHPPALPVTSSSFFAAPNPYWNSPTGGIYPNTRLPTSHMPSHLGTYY
The method in brief:
as §1

Another assay concerns the target T4, EHF (Homo sapiens, UniProt Q9NZC4 1-300).
T4 sequence: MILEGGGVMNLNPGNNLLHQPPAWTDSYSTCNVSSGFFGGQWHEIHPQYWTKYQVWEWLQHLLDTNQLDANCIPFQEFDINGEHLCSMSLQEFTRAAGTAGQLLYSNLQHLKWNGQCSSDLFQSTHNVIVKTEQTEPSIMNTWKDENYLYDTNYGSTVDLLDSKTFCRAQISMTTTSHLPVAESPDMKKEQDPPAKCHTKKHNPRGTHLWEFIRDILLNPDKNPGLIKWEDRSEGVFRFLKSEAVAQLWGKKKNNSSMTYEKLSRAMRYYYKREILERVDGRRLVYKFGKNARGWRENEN
The method in brief:
as §1

The next assay has as its target SPI1 (Homo sapiens, UniProt P17947 1-270). The essentials: as §1
A further assay concerns the target SPIB (Homo sapiens, UniProt Q01892 1-262). The method in brief:
as §1

A further assay addresses T5, FEV (Homo sapiens, UniProt Q99581 1-238).
T5 sequence: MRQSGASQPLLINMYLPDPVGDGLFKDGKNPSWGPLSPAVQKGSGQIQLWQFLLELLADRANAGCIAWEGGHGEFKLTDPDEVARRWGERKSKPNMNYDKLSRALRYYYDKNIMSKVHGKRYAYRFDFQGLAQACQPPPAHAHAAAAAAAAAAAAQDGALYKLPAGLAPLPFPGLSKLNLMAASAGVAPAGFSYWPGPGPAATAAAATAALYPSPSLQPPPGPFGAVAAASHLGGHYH
The method in brief:
as §1

The next assay addresses ETV5 (Homo sapiens, UniProt P41161 1-510). The essentials: as §1
The next assay concerns the target T6, SPIC (Homo sapiens, UniProt Q8N5J4 1-248).
T6 sequence: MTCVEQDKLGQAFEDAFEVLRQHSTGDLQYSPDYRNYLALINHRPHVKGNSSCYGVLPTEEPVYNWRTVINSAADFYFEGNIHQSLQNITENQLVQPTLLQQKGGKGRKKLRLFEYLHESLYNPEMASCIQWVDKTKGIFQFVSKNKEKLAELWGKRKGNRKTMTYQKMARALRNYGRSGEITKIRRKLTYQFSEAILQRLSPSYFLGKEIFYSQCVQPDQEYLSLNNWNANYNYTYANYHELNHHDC
The method in brief: as §1

A further assay deals with ELF4 (Homo sapiens, UniProt Q99607 1-663). The method in brief: as §1
The next assay deals with ETV1 (Homo sapiens, UniProt P50549 1-477). The method in brief:
as §1

A further assay addresses T7, ETV3L (Homo sapiens, UniProt Q6ZN32 1-361).
T7 sequence: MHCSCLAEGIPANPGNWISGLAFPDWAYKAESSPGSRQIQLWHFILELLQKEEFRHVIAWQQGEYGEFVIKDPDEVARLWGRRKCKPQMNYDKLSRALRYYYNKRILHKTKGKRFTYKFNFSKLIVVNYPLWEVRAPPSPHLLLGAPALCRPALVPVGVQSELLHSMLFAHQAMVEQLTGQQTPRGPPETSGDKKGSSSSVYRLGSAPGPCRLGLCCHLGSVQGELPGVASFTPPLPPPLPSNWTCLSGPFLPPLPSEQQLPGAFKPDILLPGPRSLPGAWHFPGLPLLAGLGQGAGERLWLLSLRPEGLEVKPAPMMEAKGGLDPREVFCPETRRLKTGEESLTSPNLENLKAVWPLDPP
The essentials: as §1

The target in a further assay is ETV6 (Homo sapiens, UniProt P41212 1-452). The method in brief: as §1
A further assay concerns the target ELF1 (Homo sapiens, UniProt P32519 1-619). The essentials:
as §1

For another assay, the target named is T8, ETS2 (Homo sapiens, UniProt P15036 1-469).
T8 sequence: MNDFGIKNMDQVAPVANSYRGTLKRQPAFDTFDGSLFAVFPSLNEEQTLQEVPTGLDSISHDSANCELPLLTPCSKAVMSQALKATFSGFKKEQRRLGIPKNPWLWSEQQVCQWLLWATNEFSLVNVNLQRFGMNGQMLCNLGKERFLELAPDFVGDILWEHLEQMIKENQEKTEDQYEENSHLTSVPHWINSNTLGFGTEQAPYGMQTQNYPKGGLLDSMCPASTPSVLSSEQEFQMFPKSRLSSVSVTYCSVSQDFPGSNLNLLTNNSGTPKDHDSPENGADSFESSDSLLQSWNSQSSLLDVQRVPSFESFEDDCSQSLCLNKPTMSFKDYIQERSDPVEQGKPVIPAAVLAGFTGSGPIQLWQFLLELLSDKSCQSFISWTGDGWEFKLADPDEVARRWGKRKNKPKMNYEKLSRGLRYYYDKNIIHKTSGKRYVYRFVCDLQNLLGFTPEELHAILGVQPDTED
The method in brief:
as §1

In a further assay the target is T9, SPDEF (Homo sapiens, UniProt O95238 1-335).
T9 sequence: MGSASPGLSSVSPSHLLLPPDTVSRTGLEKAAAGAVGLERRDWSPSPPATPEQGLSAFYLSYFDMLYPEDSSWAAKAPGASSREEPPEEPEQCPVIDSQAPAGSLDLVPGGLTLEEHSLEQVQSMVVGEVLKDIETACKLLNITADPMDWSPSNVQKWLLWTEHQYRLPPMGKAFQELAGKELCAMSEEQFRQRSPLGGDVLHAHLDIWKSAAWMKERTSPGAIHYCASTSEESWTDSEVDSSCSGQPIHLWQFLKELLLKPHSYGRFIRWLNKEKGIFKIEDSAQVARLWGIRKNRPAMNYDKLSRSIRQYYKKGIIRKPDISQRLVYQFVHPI
The method in brief:
as §1

The target of another assay is T10, ETV3 (Homo sapiens, UniProt P41162-2 1-143).
T10 sequence: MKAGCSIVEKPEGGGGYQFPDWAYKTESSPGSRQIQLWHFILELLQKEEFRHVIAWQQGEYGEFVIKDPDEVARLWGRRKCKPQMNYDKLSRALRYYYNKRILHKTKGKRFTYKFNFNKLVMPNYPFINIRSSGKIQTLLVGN
The essentials: as §1

ETV5, sequence (P41161 whole entry): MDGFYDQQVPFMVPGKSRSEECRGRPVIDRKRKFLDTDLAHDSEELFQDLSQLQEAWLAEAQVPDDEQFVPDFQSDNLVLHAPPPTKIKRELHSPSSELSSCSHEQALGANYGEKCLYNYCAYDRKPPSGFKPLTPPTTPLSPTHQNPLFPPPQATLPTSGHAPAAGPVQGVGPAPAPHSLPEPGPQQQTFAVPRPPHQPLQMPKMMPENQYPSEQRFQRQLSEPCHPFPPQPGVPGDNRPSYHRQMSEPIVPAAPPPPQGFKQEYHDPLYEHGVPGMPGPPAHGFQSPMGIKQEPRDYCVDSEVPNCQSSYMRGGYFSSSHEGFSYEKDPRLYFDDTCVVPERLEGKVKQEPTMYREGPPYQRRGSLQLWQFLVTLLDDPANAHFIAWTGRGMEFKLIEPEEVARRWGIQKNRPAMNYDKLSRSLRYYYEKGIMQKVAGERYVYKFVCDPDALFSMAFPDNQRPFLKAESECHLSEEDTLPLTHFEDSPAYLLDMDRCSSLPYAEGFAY
ETV1, sequence (P50549 whole entry): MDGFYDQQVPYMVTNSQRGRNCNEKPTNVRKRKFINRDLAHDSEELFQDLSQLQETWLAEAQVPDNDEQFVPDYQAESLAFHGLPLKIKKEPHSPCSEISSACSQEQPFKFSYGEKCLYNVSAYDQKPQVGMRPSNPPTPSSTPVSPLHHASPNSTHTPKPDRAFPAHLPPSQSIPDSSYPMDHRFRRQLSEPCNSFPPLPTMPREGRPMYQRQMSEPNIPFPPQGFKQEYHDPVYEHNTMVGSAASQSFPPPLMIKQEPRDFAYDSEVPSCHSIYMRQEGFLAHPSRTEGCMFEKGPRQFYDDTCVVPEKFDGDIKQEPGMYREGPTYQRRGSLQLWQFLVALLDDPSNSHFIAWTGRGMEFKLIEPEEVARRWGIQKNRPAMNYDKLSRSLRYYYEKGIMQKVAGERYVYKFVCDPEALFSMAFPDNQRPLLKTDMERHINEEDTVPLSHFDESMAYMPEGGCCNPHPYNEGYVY
ELF4, sequence (Q99607 whole entry): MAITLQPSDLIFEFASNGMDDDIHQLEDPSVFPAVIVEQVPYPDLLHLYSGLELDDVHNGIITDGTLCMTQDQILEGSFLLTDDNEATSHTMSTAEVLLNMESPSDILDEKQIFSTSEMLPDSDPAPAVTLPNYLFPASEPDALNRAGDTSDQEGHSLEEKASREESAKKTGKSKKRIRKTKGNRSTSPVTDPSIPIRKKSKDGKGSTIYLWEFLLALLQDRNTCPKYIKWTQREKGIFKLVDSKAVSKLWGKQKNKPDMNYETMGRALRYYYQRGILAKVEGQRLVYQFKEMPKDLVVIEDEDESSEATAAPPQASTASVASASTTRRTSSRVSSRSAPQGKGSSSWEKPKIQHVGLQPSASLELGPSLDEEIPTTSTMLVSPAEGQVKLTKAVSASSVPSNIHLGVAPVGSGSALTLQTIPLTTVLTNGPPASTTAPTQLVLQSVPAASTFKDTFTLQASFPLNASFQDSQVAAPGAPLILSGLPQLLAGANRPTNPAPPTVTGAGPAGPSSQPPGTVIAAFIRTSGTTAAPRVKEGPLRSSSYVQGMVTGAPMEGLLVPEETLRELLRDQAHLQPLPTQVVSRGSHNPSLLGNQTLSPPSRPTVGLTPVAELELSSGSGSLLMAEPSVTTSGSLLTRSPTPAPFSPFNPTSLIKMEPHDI
ETV6, sequence (P41212 whole entry): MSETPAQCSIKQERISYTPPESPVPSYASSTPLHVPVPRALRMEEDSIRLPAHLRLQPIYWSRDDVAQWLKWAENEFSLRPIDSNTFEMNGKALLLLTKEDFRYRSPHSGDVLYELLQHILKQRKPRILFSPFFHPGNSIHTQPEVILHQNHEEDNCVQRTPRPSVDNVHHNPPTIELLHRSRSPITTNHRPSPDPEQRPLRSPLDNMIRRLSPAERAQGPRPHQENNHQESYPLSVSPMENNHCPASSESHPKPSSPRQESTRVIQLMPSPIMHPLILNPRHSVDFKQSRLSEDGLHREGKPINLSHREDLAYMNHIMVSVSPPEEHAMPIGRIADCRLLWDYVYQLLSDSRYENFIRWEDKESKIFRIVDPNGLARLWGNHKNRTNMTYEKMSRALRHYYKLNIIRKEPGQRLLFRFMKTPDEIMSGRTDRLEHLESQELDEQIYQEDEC
SPIB, sequence (Q01892 whole entry): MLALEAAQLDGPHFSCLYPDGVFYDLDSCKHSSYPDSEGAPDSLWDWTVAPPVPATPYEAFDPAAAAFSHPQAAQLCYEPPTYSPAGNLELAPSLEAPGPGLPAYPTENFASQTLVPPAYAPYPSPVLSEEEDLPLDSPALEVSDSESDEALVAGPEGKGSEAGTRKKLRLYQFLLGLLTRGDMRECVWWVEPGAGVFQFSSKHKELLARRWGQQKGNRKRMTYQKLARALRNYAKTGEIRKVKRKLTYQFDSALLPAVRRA
ELF1, sequence (P32519 whole entry): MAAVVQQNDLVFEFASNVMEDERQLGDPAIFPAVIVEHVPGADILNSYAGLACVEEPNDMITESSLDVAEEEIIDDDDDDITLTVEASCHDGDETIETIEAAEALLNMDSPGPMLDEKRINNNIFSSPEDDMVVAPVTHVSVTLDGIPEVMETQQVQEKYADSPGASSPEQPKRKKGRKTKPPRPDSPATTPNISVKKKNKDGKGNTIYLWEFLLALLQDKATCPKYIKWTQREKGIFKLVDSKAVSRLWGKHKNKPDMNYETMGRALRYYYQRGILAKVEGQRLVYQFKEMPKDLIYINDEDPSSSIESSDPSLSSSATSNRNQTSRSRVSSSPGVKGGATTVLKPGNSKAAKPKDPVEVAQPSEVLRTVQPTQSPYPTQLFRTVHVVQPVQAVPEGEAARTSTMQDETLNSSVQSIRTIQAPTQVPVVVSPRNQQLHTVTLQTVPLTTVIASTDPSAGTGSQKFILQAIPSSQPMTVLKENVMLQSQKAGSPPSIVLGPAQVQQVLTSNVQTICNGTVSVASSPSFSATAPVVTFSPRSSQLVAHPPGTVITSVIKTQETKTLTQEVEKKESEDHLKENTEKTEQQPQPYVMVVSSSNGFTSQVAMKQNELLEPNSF

For TGTGGC, the binding signal was 1.05 fold enrichment (6-mer frequency, TF over GST control) in the assay with FLI1; 1.03 fold enrichment (6-mer frequency, TF over GST control) in the assay with GABPA; 1.07 fold enrichment (6-mer frequency, TF over GST control) in the assay with ERG; 1.02 fold enrichment (6-mer frequency, TF over GST control) with EHF; 1.14 fold enrichment (6-mer frequency, TF over GST control) in the assay with SPI1; 1.09 fold enrichment (6-mer frequency, TF over GST control) with SPIB. For the same sequence, the binding signal in the assay with FEV is 1.13 fold enrichment (6-mer frequency, TF over GST control); with ETV5, 1.01 fold enrichment (6-mer frequency, TF over GST control); with SPIC, 1.14 fold enrichment (6-mer frequency, TF over GST control); with ELF4, 1.02 fold enrichment (6-mer frequency, TF over GST control); with ETV1, 1.05 fold enrichment (6-mer frequency, TF over GST control); in the assay with ETV3L, 1.06 fold enrichment (6-mer frequency, TF over GST control). Moreover, the binding signal with ETV6 was 1.19 fold enrichment (6-mer frequency, TF over GST control).
In the case of GGCCCC, the binding signal in the assay with FLI1 was 1.02 fold enrichment (6-mer frequency, TF over GST control); with GABPA, 1.03 fold enrichment (6-mer frequency, TF over GST control); with ERG it was 1.04 fold enrichment (6-mer frequency, TF over GST control); with ELF1, 1.02 fold enrichment (6-mer frequency, TF over GST control); with SPI1 it was 1.03 fold enrichment (6-mer frequency, TF over GST control); with FEV it was 1.06 fold enrichment (6-mer frequency, TF over GST control). Further, the binding signal is 1.02 fold enrichment (6-mer frequency, TF over GST control) with ETV5; 1.01 fold enrichment (6-mer frequency, TF over GST control) with SPIC; 1 fold enrichment (6-mer frequency, TF over GST control) with ELF4; 1.03 fold enrichment (6-mer frequency, TF over GST control) with ETV1; 1.03 fold enrichment (6-mer frequency, TF over GST control) with ETS2; 1.05 fold enrichment (6-mer frequency, TF over GST control) in the assay with SPDEF. Further, the binding signal with ETV3 was 1.05 fold enrichment (6-mer frequency, TF over GST control).
